# Compounds with a hit are over-represented: about 4.8% of the library has one in this group of screens.
# ssDAF12 agonist = S. stercoralis DAF-12 activation, primary screen | AID 652126 | 370,000 tested, 1% active | activation, % at 6.8 µM | HEK293 ssDAF-12/GRIP1 lit1-tk-luc reporter, luminescence; % of 3 µM dafachronic acid response;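 active = activation above the mean over all tested compounds plus 3 SD, cut at about 0.9% in these data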;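 note: 0% = DMSO-only wells and 100% = 3 µM delta7-dafachronic acid wells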
# hcDAF-12 act = H. contortus DAF-12 activation, primary screen; HEK293 hcDAF-12 lit1-tk-luc reporter, luminescence; 0% DMSO, 100% Δ7-dafachronic acid; activation, % at 6.8 µM; 370,000 tested, 1.4% active;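 active = activation above the mean of all tested compounds plus 3 SD, cut at about 5.5% in these data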;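 note: 100% = response to 3 µM Δ7-dafachronic acid high control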
# DAX1 inh-1 = blocks DAX1 repression of SF-1 activated StAR promoter. 370,000 tested, 1.1% active. HEK293T StAR-luciferase reporter, SF-1/DAX-1 repression relief. inhibition, % at 6.8 µM;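 active = inhibition above the mean over all tested compounds plus 3 SD, cut at about 3.6% in these data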;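 note: 0% = DAX-1 cells with DMSO and 100% = cells lacking DAX-1 with DMSO; higher inhibition means more luminescence from relief of DAX-1 repression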
# hgDAF-12 ag = activates the H. glycines DAF-12 receptor ligand-binding domain; activation, % at 6.8 µM; HEK293 GAL4-hgDAF12 UAS-luciferase reporter, agonist luminescence; normalized to butyrate control; AID 687014; 370,000 tested, 1.8% active;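 active = activation above a cutoff set at the mean of all screened compounds plus 3 SD, cut at about 10% in these data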;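 note: 0% = DMSO wells and 100% = sodium butyrate wells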
# NR1D1 modulator = Rev-erb alpha (human) modulation; Rev-erbα–FITC-DNA binding, fluorescence polarization, 90 min; 370,000 tested, 0.79% active; activity, % at 10 µM;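 active = activity above about 14%, limit read from the data; passing the limit was not always enough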;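 note: 0% = DMSO wells with 35 nM protein and 100% = DMSO wells with 750 nM protein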
# DAX1 inh-2 = NR0B1 (DAX1) inhibition; HEK293 Gal4-DAX1 luciferase reporter, luminescence; P51843; 340,000 tested, 0.99% active; inhibition, % at 6.75 µM;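 active = inhibition above the mean over all tested compounds plus 3 SD, cut at about 4.2% in these data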;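 note: 0% = DAX1-transfected cells with DMSO and 100% = empty-vector control cells with DMSO; inhibition shows as a rise in luminescence from relieved DAX1 repression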
# Target sequence (P51843 207-470 limits assumed): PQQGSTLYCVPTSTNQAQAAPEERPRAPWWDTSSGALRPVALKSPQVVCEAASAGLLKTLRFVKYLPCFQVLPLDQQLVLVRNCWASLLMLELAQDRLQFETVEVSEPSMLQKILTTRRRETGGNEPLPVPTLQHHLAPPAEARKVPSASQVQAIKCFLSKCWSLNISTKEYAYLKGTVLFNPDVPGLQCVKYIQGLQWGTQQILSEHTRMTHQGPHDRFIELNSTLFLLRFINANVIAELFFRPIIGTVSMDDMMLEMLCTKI
# An asterisk follows results filed as active; · = no result shown.
SMILES,ssDAF12 agonist,hcDAF-12 act,DAX1 inh-1,hgDAF-12 ag,NR1D1 modulator,DAX1 inh-2
O=[N+]([O-])c1ccc(Nc2nc(N3CCOCC3)nc(N3CCOCC3)n2)cc1,1.1*,0,0,0,-11,0
CCOC(=O)CC(=O)CSc1nc2ccc(OC)cc2cc1C,1.7*,0,1,3,0,0
C[C@@H]1CCN(C2CC2)S(=O)(=O)c2ccc(N3CCC[C@H]3C)cc2O1,0,-1,-1,0,7,·
CN1CCC(N[C@@H](Cc2c[nH]c3ccccc23)C(=O)NCCCc2ccccc2)(C(=O)NCCc2c[nH]c3ccccc23)CC1,-1,6.3*,·,3,0,·
COC(=O)C1=C(C)N(Cc2ccccc2C(F)(F)F)C(=NCC2CC2)NC1c1cccc(F)c1 (stereo unspecified),-2,-2,-1,-6,-4,·
CC(=O)Nc1cc2c(cc1Cl)-c1ccc(F)cc1C2O (stereo unspecified),1.5*,4,2,4,-3,1
N#CCCn1c(=S)[nH]c2ccccc21,-1,1,0,0,-9,1
C[C@H]1[C@@H](N)CC[C@@]23CCCN2C(=O)CCC[C@@H]13,-1,2,·,3,5,·
CC(C)[C@H](NC(=O)N1CC(=O)Nc2ccccc21)C(=O)N[C@H](Cc1c[nH]c2ccccc12)C(=O)O,1.6*,3,1,1,0,4
C[C@@H]1C=CCCO[C@]12C(=O)N(CC1CC1)c1ccccc12,-1,-1,0,4,1,·
O=C(N/N=C/c1cccc([N+](=O)[O-])c1)c1cnccn1,-1,4,0,2,-2,0
O=C(OCc1ccccc1)c1c(-c2ccccc2)oc2c1C(OCCO)CCC2 (stereo unspecified),1.5*,1,-1,1,0,·
Brc1ccccc1-n1nnc(-c2cnc3ccccc3c2)n1,3.5*,17*,5.2*,13*,-5,1
CC(=O)Nc1ccc(OCc2ccc3c(c2)OCO3)cc1,0,5,1,12*,1,4
CCNC(=O)Nc1ccc2c(c1)C(=O)N(C)[C@H]1CC[C@@H](CC(=O)NCCN3CCCC3)O[C@@H]1CO2,0,1,0,6,-2,·
Cc1nc(NC(=O)CCc2ccccc2)sc1C,-1,0,1,4,0,1
Cc1ccc(NC(=O)Cn2nnc3ccccc32)cc1,0,5,2,9,7,·
O=C(NC1CC1)C1=C[C@H](c2c[nH]c3ccccc23)C[C@H](OCCCCO)O1,0,1,0,0,-2,1
CC(=O)Nc1ccccc1C(=O)C(=O)Nc1ccc(C)c(C)c1,-1,0,2,11*,3,3
CC(C)(C)N(NC(=O)Nc1ccccc1)C(=O)c1ccccc1Cl,-1,0,0,0,-3,6.3*
Cc1sc2nc(COC(=O)CNC(=O)c3cc(F)ccc3F)[nH]c(=O)c2c1C,1,1,-1,0,-8,·
Cc1ccc2[nH]c3c(c2c1)CC/C(=C/c1ccccc1)C3=O,0,3,1,3,4,2
C=CCn1c(O)c(C2=c3ccccc3=NC2=O)sc1=Nc1ccc(O)cc1,0,4,0,2,3,2
COc1cc(OC)cc(C(=O)NNC(=O)CN2C(=O)NC(C)(c3ccc(C)cc3)C2=O)c1 (stereo unspecified),-1,-1,0,1,3,4.4*
Fc1ccc(/C=N/Nc2nn[nH]n2)cc1,-1,-1,0,-3,1,7.1*
SMILES,ssDAF12 agonist,hcDAF-12 act,DAX1 inh-1,hgDAF-12 ag,NR1D1 modulator,DAX1 inh-2
COc1cccc(NC(=O)C2(C)CCN2C(=O)CCc2ccc(Cl)cc2Cl)c1 (stereo unspecified),1.6*,-2,0,0,3,·
Cc1cccc(C)c1NCc1n[nH]c(=S)n1-c1ccccc1,-1,0,0,3,-1,4.7*
O=C1c2ccccc2C(=O)N1c1ccc(Br)c2cccnc12,-1,-1,0,2,2,-1
O=S1(=O)c2ccc(N3CCSCC3)cc2Oc2ccccc2CN1Cc1cn(Cc2ccc(C(F)(F)F)cc2)nn1,-2,-2,0,-2,3,·
O=C(NC1CCCCCCC1)c1ccc(F)cc1,0,4,2,11*,2,2
O=C(Nc1ccc2oc(-c3ccccc3)nc2c1)c1ccc2c(c1)OCCO2,-2,-2,-2,-5,8,-1
